Values joined by “and” are separate entries in the source; they are usually repeats but may differ in a detail not shown here. Equal values may be shown once. Inconclusive results are not listed. Active and inactive are the calls of the source. Unless noted, calls come from the whole dose curve; as a rule, active = well fitted curve in the direction sought with a large enough effect; inconclusive = small, poorly fitted or top-dose-only effect, or another doubt; inactive = no such curve, though single readings can be large; an effect the other way counts as inactive or inconclusive.

Assay [1] has as its target Galactokinase (Homo sapiens) (UniProt P51570). Put plainly: qHTS Validation Assay for Inhibitors of Human Galactokinase (GALK) (AID 493189). Note: 0% is about no effect. An outline of the steps: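 GALK (5 nM) with 35 uM ATP and 100 uM galactose in HEPES pH 8.0 with MgCl2, NaCl, DTT and BSA. Reaction ran 1 h at room temperature. Residual ATP read by Kinase-Glo Plus luminescence.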
The nature of assay [2]: Validation screen for small molecules that induce DNA re-replication in SW480 colon adenocarcinoma cells (AID 504364). Note: 0% is about no effect. An outline of the steps:
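Cells are treated 48 hr with test compound, stained 40 min with Hoechst at 37 C, and scanned for nuclear fluorescence; compounds inducing re-replication increase nuclei with elevated intensity.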

For assay [3], the target named is Peptidyl-prolyl cis-trans isomerase NIMA-interacting 1 (Homo sapiens) (UniProt Q13526). The assay can be described thus: qHTS Validation Assay to Find Inhibitors of Pin1 (AID 504536; active = well fitted inhibition curve with a large enough effect in the polarisation, with a control signal flat, not every such curve was filed as active; the % refers to the polarisation;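 note: 0% = full Pin1 enzyme wells and -100% = no-enzyme wells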). A digest of the protocol: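 Fluorescence polarization competition: compounds (titration) displace HiFluor-488-labeled Pin1-1b peptide from Pin1 (0.3 uM final) in pH 7.5 HEPES buffer with DTT, 10 min at room temperature; %Activity normalized to no-enzyme wells, curves fitted.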

The target of assay [4] is Phosphoglycerate kinase, glycosomal (Trypanosoma brucei brucei) (UniProt P07378). Put plainly: qHTS Validation Assay to Find Inhibitors of Phosphoglycerate Kinase (AID 504547).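 Note: control wells lack PGK and mark full inhibition.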 An outline of the steps: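 Inhibition of the enzyme is judged by a Kinase-Glo Plus luminescent signal following a one-hour incubation at room temperature. Because 1,3-BPG is unstable, it is made in situ by GAPDH at 100nM final; no-PGK wells define the baseline.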

Assay [5] has as its target phosphoglycerate mutase (Leishmania major) (UniProt Q4Q090). The assay can be described thus: qHTS Validation Assay to Find Inhibitors of Phosphoglycerate Mutase (AID 504548).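 Note: end-point luminescence from Kinase-GloPlus after the PGAM reaction; series mostly up to about 58 µM; % is set by controls: 0 for no effect and ±100 for the full control effect.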 A digest of the protocol:
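Inhibition of L. major PGAM was assessed by Kinase-GloPlus luminescence following a 45-minute room-temperature reaction with enzyme at 1.25nM final.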

For assay [6], the target named is Ubiquitin carboxyl-terminal hydrolase 1 (Homo sapiens) (UniProt O94782). Put plainly: Inhibitors of USP1/UAF1: Pilot qHTS (AID 504865).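 Note: rhodamine fluorescence freed from ubiquitin-rhodamine substrate followed over time; top concentration of the series differs between compounds; % is set by controls: 0 for no effect and ±100 for the full control effect; nearly all actives have a fitted effect of over 35% in size.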 An outline of the steps:
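USP1/UAF1 complex at 1 nM preincubated 15 min at room temperature with compound, then Ub-Rho substrate added at 150 nM final. Fluorescence (480/540 nm) read kinetically in 50 mM HEPES pH 7.8, 0.5 mM EDTA, 1 mM TCEP, 0.1 mg/ml BSA, 0.01% Tween-20.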

The nature of assay [7]: qHTS for Inhibitors of ATXN expression: Validation of Cytotoxic Assay (AID 588349).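 Note: cells exposed to compound for 72 hr; % is set by controls: 0 for no effect and ±100 for the full control effect.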 A digest of the protocol:
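HEK293, compound dose series, 72 hr / 37 degrees C; viability via CellTiter Glo (intracellular ATP).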

Assay [8] can be described thus: qHTS for Inhibitors of ATXN expression: Validation (AID 588378). Note: series mostly up to about 57 µM; % is set by controls: 0 for no effect and ±100 for the full control effect; nearly all actives have a fitted effect of over 75% in size. An outline of the steps:
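HEK293 cells carrying ATXN2-firefly luciferase reporter, treated with compound 24 h at 37 °C. Viability read first by CellTiter-Fluor (405/525 nm), then reporter expression by Bright-Glo luminescence; controls were a known ATXN2 expression inhibitor and a luciferase inhibitor.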

Assay [9] deals with Androgen receptor (Homo sapiens) (UniProt P10275). Put plainly: qHTS assay for small molecule antagonists of androgen receptor signaling (AID 588516; active = well fitted curve in the direction sought with a large enough effect in the signal ratio, with a control signal flat, not every such curve was filed as active; the % refers to the signal ratio; note: % is set by controls: 0 for no effect and ±100 for the full control effect). A digest of the protocol:
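AR-UAS-bla GripTite HEK 293 cells (2000/well) treated with compound titrations plus 10 nM R1881 for 16 h at 37C. Beta-lactamase read by CCF4 FRET (460/530 nm); IC50 from Hill fits, normalized to R1881 and DMSO control wells.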

The target of assay [10] is Bile acid receptor (Homo sapiens) (UniProt Q96RI1). The assay can be described thus: qHTS assay for small molecule antagonists of farnesoid X receptor signaling (AID 588526; calls by dose curve; note: % is set by controls: 0 for no effect and ±100 for the full control effect). An outline of the steps:
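Beta-lactamase reporter antagonist mode: HEK293T FXR-UAS-bla cells, titrated compound, CDCA stimulation, 16 h 37 C, CCF4 dye 2 h RT. Data normalized to CDCA 50 uM and DMSO; Hill-fit IC50.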

In assay [11] the target is Glucocorticoid receptor (Homo sapiens) (UniProt P04150). Put plainly: qHTS assay for small molecule agonists of glucocorticoid receptor signaling (AID 588532; active = well fitted curve in the direction sought with a large enough effect in the signal ratio, with a control signal flat; the % refers to the signal ratio;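 note: 100% = dexamethasone at 0.1 µM and 0% = DMSO only wells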). To be noted: HeLa MMTV-bla, beta-lactamase ratio, agonist, 18 h; stronger effect = higher value; percent of dexamethasone control, DMSO zero. A digest of the protocol:
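Agonist-mode qHTS: GRE-driven beta-lactamase in HeLa cells exposed 18 h to titrated compounds (up to 92 uM), then CCF4 ratio read after 2 h at RT; Hill-fitted EC50, efficacy relative to 0.1 uM dexamethasone.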

Assay [12] shares this target. Put plainly: qHTS assay for small molecule antagonists of glucocorticoid receptor signaling (AID 588533; active = well fitted inhibition curve with a large enough effect in the signal ratio, with a control signal flat, not every such curve was filed as active; the % refers to the signal ratio). An outline of the steps:
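Antagonist-mode qHTS: compound titrations added to GRE-bla HeLa cells, then dexamethasone 2 nM final; 18 h, 37 C. CCF4 FRET fluorescence normalized to dexamethasone and DMSO; IC50 from Hill fit.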

Assay [13] can be described thus: qHTS assay for small molecule antagonists of peroxisome proliferator-activated receptor delta signaling (AID 588535).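 Note: cells co-treated with a PPAR-delta agonist as stimulator during compound exposure.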 To be noted: HEK293T PPARd-UAS-bla, beta-lactamase FRET ratio, 18 h; 460 nm channel. A digest of the protocol: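 Cell-based beta-lactamase assay in antagonist mode: 4000 HEK293T PPAR-delta-UAS-bla cells per well, 5 hr preincubation then 18 hr compound incubation at 37 C. IC50 obtained by Hill equation fitting.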

For assay [14], the target named is Peroxisome proliferator-activated receptor gamma (Homo sapiens) (UniProt P37231). Put plainly: qHTS assay for small molecule agonists of peroxisome proliferator-activated receptor gamma signaling (AID 588536; active = well fitted curve in the direction sought with a large enough effect in the signal ratio, with a control signal flat, not every such curve was filed as active; the % refers to the signal ratio;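 note: 0% = DMSO basal wells and 100% = rosiglitazone at 2 µM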). An outline of the steps: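 HEK293 UAS-bla reporter line, 1% charcoal/dextran FBS; titration, 16 h, 37 C; CCF4 loading 2 h RT; fluorescence 460/530 nm. Normalized to rosiglitazone 2 uM = 100%, DMSO = 0%.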

Assay [15] shares this target. The assay can be described thus: qHTS assay for small molecule antagonists of peroxisome proliferator-activated receptor gamma signaling (AID 588537; active = well fitted inhibition curve with a large enough effect in the signal ratio, with a control signal flat, not every such curve was filed as active; the % refers to the signal ratio;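 note: reporter cells co-stimulated with 50 nM rosiglitazone agonist during compound treatment; % of control where 0% means no effect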). An outline of the steps: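 Inhibitors of agonist-stimulated UAS-bla reporter activity were sought in HEK293 cells; rosiglitazone (50 nM) defined full signal and DMSO baseline. Curves fitted to Hill model gave IC50 and efficacy.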

Assay [16] addresses Estrogen receptor (Homo sapiens) (UniProt P03372). Put plainly: qHTS assay for small molecule agonists of estrogen receptor alpha signaling (AID 588514; calls by dose curve;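 note: 0% = vehicle only and 100% = reference agonist; nearly all actives have a fitted effect of over 70% in size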). A digest of the protocol:
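Reporter-gene assay. […] controls beta-lactamase in HEK 293 GripTite cells; after 18 hrs with compound, CCF4 substrate is added for 2 hrs and fluorescence is read.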

For assay [17], the target named is Androgen receptor (Homo sapiens) (UniProt P10275). The assay can be described thus: qHTS assay for small molecule agonists of androgen receptor signaling (AID 588515; active = well fitted curve in the direction sought with a large enough effect in the signal ratio, with a control signal flat; the % refers to the signal ratio; note: % is set by controls: 0 for no effect and ±100 for the full control effect). As to conditions: AR-UAS-bla HEK293, beta-lactamase ratio, agonist 16 h; stronger effect = higher value. An outline of the steps:
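EC50 and efficacy came from Hill fits of titrations (up to 92 uM) normalized to 30 nM R1881 as 100% and DMSO as 0%. Compound exposure was 16 h at 37 C on AR-UAS-bla HEK293 cells, with a 405/460/530 nm CCF4 fluorescence read.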

Assay [18] deals with Vitamin D3 receptor (Homo sapiens) (UniProt P11473). The assay can be described thus: qHTS assay for small molecule antagonists of vitamin D receptor signaling (AID 588541; calls by dose curve). A digest of the protocol:
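Antagonist-mode beta-lactamase reporter assay: HEK293T VDR-UAS-bla cells were exposed to titrated compound alongside 1-alpha,25-dihydroxyvitamin D3 at 3 nM final for 16 h. Values were normalized to the 50 nM agonist control and DMSO basal, with IC50 and efficacy from Hill equation fits.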

For assay [19] the target is unchanged. Put plainly: qHTS assay for small molecule agonists of vitamin D receptor signaling (AID 588543; calls by dose curve;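 note: 0% = DMSO basal and 100% = reference agonist control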). A digest of the protocol:
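VDR-UAS-bla HEK293T cells, 2000/well, 2% charcoal-stripped FBS; compound titration 16 h at 37 C; CCF4 beta-lactamase ratio read. Normalized to 50 nM 1-alpha,25-dihydroxyvitamin D3 (100%) and DMSO; Hill fit gives EC50, efficacy.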

Sequence of Peptidyl-prolyl cis-trans isomerase NIMA-interacting 1 (Homo sapiens) (Q13526 whole entry, looked up): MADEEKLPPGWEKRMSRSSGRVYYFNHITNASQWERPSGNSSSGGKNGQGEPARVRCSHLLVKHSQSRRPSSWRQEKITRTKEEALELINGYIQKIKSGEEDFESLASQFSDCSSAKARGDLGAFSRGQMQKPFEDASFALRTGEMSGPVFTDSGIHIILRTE
Sequence of Peroxisome proliferator-activated receptor gamma (Homo sapiens) (P37231 whole entry, looked up): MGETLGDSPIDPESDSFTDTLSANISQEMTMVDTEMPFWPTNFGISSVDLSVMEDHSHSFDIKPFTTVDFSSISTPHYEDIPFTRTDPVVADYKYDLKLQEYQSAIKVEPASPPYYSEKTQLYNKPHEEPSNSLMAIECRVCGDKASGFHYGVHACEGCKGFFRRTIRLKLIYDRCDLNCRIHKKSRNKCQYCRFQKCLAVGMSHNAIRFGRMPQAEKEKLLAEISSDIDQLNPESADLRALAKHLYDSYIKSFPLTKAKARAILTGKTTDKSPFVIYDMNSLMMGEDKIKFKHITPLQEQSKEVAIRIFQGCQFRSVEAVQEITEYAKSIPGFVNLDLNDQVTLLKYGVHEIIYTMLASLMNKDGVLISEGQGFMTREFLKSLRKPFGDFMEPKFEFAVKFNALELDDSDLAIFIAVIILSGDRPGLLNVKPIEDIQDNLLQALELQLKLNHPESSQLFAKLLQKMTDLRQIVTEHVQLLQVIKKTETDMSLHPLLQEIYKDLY
Sequence of Phosphoglycerate kinase, glycosomal (Trypanosoma brucei brucei) (P07378 whole entry, looked up): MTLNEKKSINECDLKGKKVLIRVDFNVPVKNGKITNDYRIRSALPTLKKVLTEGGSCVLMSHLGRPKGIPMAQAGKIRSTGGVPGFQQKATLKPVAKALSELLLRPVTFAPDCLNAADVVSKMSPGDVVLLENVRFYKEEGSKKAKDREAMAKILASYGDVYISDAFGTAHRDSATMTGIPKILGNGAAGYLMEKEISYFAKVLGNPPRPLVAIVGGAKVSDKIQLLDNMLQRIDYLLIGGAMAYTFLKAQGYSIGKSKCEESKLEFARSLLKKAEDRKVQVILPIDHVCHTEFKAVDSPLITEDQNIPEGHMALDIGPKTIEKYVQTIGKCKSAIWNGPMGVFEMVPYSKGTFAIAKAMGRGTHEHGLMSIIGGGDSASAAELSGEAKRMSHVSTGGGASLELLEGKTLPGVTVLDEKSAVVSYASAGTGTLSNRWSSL
Sequence of Glucocorticoid receptor (Homo sapiens) (P04150 whole entry, looked up): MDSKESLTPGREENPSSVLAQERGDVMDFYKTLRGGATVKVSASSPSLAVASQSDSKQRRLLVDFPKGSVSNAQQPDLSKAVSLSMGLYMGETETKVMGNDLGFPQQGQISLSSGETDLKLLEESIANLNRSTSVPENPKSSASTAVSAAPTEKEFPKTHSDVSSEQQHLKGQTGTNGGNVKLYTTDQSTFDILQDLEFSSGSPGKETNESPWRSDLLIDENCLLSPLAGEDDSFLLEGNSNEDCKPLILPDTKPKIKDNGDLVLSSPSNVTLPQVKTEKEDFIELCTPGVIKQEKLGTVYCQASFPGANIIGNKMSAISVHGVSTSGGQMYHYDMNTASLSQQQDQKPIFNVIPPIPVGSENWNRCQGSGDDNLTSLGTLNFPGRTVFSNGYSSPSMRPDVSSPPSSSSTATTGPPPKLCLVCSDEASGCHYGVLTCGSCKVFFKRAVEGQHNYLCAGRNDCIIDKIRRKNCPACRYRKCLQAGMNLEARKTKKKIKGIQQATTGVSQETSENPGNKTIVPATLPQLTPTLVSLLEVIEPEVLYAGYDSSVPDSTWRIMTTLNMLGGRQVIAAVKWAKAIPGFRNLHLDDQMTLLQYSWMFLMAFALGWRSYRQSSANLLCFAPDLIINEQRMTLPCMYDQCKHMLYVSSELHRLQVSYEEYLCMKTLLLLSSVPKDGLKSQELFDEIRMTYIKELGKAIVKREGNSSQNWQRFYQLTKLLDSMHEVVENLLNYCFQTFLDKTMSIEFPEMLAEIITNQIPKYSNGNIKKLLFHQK
Sequence of Galactokinase (Homo sapiens) (P51570 whole entry, looked up): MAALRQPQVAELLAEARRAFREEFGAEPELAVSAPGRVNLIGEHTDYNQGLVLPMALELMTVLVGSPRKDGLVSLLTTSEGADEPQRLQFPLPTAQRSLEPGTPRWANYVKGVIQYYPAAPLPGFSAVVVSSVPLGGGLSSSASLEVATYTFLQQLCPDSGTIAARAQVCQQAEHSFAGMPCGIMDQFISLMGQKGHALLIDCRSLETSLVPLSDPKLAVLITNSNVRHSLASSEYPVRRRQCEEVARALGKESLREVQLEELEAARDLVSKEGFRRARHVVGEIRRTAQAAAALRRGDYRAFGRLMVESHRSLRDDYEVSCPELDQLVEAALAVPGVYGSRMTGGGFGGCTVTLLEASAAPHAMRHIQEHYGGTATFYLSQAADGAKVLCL
Sequence of Androgen receptor (Homo sapiens) (P10275 whole entry, looked up): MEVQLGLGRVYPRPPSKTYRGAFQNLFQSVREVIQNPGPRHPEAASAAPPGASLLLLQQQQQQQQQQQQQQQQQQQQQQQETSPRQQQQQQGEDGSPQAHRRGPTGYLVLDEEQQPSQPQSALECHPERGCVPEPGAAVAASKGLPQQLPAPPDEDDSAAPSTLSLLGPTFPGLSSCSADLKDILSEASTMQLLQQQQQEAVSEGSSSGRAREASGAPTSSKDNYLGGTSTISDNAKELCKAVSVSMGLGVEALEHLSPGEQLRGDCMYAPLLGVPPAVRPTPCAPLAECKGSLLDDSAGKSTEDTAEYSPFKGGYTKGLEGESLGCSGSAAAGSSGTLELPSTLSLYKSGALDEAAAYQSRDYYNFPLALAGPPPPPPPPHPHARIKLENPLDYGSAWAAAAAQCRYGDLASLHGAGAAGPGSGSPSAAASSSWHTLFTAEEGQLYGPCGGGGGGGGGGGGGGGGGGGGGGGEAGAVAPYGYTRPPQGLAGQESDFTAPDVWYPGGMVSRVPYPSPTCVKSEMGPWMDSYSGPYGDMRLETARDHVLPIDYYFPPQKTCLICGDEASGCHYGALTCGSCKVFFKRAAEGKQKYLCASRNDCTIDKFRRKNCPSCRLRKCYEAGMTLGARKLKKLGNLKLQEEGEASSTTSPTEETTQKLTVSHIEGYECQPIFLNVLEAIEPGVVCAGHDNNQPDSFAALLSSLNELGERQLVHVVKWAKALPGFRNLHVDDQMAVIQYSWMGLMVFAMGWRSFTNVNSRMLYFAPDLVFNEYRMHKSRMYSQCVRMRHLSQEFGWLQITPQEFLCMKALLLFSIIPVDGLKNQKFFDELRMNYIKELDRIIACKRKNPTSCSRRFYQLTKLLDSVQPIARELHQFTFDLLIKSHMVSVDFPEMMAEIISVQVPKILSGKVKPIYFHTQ
Sequence of phosphoglycerate mutase (Leishmania major) (Q4Q090 1-553): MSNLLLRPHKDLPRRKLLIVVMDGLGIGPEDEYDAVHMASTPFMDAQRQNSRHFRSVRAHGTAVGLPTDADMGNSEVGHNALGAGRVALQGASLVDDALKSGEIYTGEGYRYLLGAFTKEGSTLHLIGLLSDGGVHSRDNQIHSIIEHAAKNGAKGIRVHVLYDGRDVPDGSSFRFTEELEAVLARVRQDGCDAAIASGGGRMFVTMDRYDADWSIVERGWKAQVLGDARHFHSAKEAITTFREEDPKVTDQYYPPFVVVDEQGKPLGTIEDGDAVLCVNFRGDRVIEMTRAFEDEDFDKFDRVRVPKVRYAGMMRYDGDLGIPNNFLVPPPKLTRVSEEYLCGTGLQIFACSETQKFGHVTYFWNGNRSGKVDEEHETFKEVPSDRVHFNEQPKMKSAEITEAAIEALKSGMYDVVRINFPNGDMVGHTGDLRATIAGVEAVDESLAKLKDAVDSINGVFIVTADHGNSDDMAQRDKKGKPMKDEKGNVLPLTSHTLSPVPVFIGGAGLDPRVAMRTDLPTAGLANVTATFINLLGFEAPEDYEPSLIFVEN
Sequence of Ubiquitin carboxyl-terminal hydrolase 1 (Homo sapiens) (O94782 whole entry, looked up): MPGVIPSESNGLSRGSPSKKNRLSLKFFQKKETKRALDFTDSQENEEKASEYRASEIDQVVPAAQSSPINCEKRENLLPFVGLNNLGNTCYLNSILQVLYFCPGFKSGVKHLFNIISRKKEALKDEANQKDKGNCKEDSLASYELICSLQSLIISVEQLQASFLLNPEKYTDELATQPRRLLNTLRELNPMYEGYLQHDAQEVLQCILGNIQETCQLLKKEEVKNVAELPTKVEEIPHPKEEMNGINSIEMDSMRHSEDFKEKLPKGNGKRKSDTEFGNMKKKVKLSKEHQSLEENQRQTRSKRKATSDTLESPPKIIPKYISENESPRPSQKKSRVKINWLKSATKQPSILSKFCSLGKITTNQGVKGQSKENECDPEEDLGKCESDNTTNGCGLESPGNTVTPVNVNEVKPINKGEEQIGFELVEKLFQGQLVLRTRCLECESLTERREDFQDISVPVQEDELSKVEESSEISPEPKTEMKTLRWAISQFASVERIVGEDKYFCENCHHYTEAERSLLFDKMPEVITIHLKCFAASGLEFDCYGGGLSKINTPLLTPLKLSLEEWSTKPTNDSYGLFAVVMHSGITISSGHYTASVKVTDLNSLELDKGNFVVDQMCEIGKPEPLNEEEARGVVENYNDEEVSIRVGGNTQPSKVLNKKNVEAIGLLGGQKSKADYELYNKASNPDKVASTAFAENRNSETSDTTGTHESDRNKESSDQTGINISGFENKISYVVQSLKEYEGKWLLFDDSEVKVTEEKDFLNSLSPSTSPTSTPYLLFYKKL
Sequence of Bile acid receptor (Homo sapiens) (Q96RI1 whole entry, looked up): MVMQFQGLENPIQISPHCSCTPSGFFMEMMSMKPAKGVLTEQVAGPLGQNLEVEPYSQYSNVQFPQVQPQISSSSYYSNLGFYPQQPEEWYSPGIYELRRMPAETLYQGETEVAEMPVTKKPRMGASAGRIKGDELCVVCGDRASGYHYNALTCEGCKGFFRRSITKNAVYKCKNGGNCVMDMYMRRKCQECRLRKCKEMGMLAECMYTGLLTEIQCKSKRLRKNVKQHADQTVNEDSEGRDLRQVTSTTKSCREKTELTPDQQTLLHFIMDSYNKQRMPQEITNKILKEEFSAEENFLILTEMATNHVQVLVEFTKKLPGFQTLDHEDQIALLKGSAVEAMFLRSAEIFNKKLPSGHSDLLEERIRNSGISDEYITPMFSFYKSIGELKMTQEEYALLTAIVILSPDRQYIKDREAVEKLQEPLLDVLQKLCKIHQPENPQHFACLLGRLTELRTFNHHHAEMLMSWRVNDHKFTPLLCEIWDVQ

`CCN1CCC[C@H]1CNC(=O)c1cc(S(N)(=O)=O)ccc1OC`: the compound was classed as inactive in assay [1], in [2], in assay [3], in assay [4] and in assay [5]. In addition, the Potency result in assay [6], in assay [7] and in [8] was “inactive” throughout.

With `C[N+](C)(C)CCCCCC[N+](C)(C)C`, the call in assay [1], in [2], in [3], in assay [4] and in [5] was inactive. The Potency entry in assay [6], in [7] and in assay [8] was “inactive” each time.

On to `COc1cccc(-c2cc(=O)c3ccccc3o2)c1N`, for which the result in assay [1], in assay [2], in [3], in [4] and in [5] was inactive. The Potency entry in assay [6], in assay [7] and in assay [8] was “inactive” each time.

With `COC(=O)[C@@H]1[C@H]2C[C@H]3c4[nH]c5ccccc5c4CCN3C[C@@H]2CC[C@@H]1O`, the outcome in assay [1], in [2], in [3], in assay [4] and in assay [5] was inactive. The Potency result in [6] and in assay [7] was “inactive” throughout.

`CC(=O)CCCCn1c(=O)c2c(ncn2C)n(C)c1=O`: the compound was called inactive in [1], in assay [2], in assay [3], in assay [4] and in [5]. Also, the Potency entry in [6], in assay [7] and in assay [8] was “inactive” throughout.

With `CCN(CC)C(=O)c1ccc(O)c(OC)c1`, the compound was called inactive in assay [1], in [2], in assay [3], in assay [4] and in assay [5]. Also, the Potency result in assay [6], in [7] and in [8] was “inactive” throughout.

`O=C(O)CCc1nc(-c2ccccc2)c(-c2ccccc2)o1`: the result in assay [1], in assay [2], in assay [3], in [4] and in assay [5] was inactive. Moreover, the Potency result in assay [6], in [7] and in [8] was “inactive” each time.

On to `O=c1c(-c2ccc(O)cc2)coc2cc(O)ccc12`, for which the outcome in assay [1], in [2], in assay [3], in assay [4], in [5] and in assay [9] was inactive. Moreover, the result in [10] and in [14] was inactive. For the same compound, the Potency result in [6], in assay [7], in assay [8], in assay [12] and in assay [15] was “inactive” in each case. In addition, the activation in assay [11] is -8.98% (inactive) and -6.42% (inactive). Further, the max response in assay [13] is 40.9% and 70.8%.

For the compound `CC(C)OC(=O)C(C)(C)Oc1ccc(C(=O)c2ccc(Cl)cc2)cc1`, the outcome in [1], in assay [2], in assay [3], in assay [4], in assay [5] and in [16] was inactive. In addition, the compound was called inactive in [9], in [10], in [18] and in assay [19]. Also, the Potency entry in assay [6], in assay [8] and in [12] was “inactive” each time. Moreover, the activation in [17] was -4% (inactive); in assay [11], 0.14% (inactive). Further, the max response in [13] was determined as 43.3%.
